Data as given in PubChem BioAssay (Tox21).
Inconclusive results are not listed. Activity calls are given as the source filed them. Unless noted, calls come from the whole dose curve.

Tests used:
[1] = Nuclear factor erythroid 2-related factor 2/antioxidant responsive element (Nrf2/ARE) small molecule agonists: qHTS cell viability counter screen in human keratinocytes (AID 1919968; active = well fitted curve in the direction sought with a large enough effect in the repeat runs; an effect the other way counts as inactive or inconclusive; note: nearly all actives have a fitted effect of over 55% in size)
How it was run: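 In human HaCaT keratinocytes stably expressing an ARE-driven luciferase, compound exposure lasted 23 h at 37 C under 5% CO2. Viable cells are quantified with a protease-based fluorogenic reagent (CellTiter-Fluor) read 1 h after addition.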

[2] = molecular target: Gonadotropin-releasing hormone receptor (Homo sapiens) (UniProt P30968); assay: Human gonadotropin-releasing hormone receptor (GnRHR) small molecule agonists, calcium flux assay in GnRHR-HEK293 cells (AID 1920063); note: nearly all actives have a fitted effect of over 35% in size
Chain of Gonadotropin-releasing hormone receptor (Homo sapiens) (P30968 whole entry, looked up): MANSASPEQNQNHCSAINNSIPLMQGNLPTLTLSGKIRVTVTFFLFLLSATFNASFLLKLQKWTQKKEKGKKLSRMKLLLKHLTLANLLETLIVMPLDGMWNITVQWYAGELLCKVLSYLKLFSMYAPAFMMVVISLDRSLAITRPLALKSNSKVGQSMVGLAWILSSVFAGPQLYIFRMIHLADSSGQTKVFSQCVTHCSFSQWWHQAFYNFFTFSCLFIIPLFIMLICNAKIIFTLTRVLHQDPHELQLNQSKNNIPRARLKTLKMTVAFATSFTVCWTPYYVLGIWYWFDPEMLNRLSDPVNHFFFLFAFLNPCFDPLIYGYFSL
How it was run: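 Intracellular calcium rise is the read-out: engineered human GnRHR HEK293 cells, dye-loaded, are exposed to DMSO-dissolved compounds and fluorescence at Ex/Em 480/540 is tracked for 3 min.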

[3] = molecular target: KiSS-1 receptor (Homo sapiens) (UniProt Q969F8); assay: Human kisspeptin (KISS1R) small molecule agonists, calcium flux assay in KISS1R-HEK293 cells (AID 1920064; active = well fitted curve in the direction sought with a large enough effect in the repeat runs; an effect the other way counts as inactive or inconclusive)
Chain of KiSS-1 receptor (Homo sapiens) (Q969F8 whole entry, looked up): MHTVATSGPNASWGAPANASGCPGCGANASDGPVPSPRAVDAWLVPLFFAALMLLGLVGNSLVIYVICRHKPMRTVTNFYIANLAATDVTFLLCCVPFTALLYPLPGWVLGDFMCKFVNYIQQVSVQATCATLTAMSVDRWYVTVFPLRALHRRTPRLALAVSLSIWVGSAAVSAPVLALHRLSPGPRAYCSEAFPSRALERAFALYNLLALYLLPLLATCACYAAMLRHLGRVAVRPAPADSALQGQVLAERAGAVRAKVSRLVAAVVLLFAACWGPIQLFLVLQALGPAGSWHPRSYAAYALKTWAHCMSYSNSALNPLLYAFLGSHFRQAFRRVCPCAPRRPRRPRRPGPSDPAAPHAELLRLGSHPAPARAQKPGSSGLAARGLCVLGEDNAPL
How it was run: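 Concentration-response testing used 15 concentrations in triplicate on human KISS1R-expressing HEK293 cells. Calcium-dependent fluorescence (Ex/Em 480/540) was followed kinetically for 3 min after compound transfer.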

[4] = G protein-coupled receptor (GPCR) small molecule agonists, calcium flux assay: HEK293 wild type cell line counter screen (AID 1920065)
How it was run: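 Fluorescence intensity signals activation. After overnight (18 h) culture and a 1 h calcium dye load at 37 C, compounds are added by pin tool and the plate read at 480/540 nm for 3 min in 1 s steps.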

[5] = p53 small molecule agonists, cell-based qHTS assay with human liver microsomes (AID 1963577)
How it was run: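 p53RE-bla cells, 4,000/well, compound added after 5 h, with human liver microsomes 0.5 mg/mL and NADPH 0.5 mg/mL final; 16 h at 37 C, then LiveBLAzer 2 h RT, fluorescence.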

[6] = p53 small molecule agonists, cell-based qHTS assay with rat liver microsomes (AID 1963578)
How it was run: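 p53RE-bla cells, 4,000/well, pre-incubated 5 h, then given compounds plus rat liver microsomes (0.5 mg/mL final) and NADPH (0.5 mg/mL final). Incubation 16 h at 37 C; beta-lactamase reporter read by LiveBLAzer fluorescence after 2 h at room temperature.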

[7] = p53 small molecule agonists, cell-based qHTS assay with human liver microsomes: qHTS cell viability counter screen (AID 1963579); note: nearly all actives have a fitted effect of over 45% in size
How it was run: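 p53RE-bla cells, 4,000/well, dosed 5 hours after plating, with human liver microsomes (0.5 mg/mL final) plus NADPH (0.5 mg/mL final), 16 hours at 37 C. Viability read as CellTiter-Glo luminescence after 30 min at room temperature.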

[8] = p53 small molecule agonists, cell-based qHTS assay with rat liver microsomes: qHTS cell viability counter screen (AID 1963580); note: nearly all actives have a fitted effect of over 45% in size
How it was run: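 Counter screen for cytotoxicity under metabolic activation: rat liver microsomes and NADPH, 0.5 mg/mL final each, added with compounds to p53RE-bla HCT-116 cells; 16 h at 37 C, then ATP luminescence read.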

[9] = p53 small molecule agonists, cell-based qHTS assay: qHTS cell viability counter screen (AID 1963581); note: nearly all actives have a fitted effect of over 45% in size
How it was run: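 Luminescence from CellTiter-Glo, reflecting ATP content, serves as the cytotoxicity measure; it is taken after the 2 h reporter substrate step in HCT-116 p53RE-bla cells dosed for 16 h at 37 C.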

[10] = p53 small molecule agonists, cell-based qHTS assay (AID 1963582; active = well fitted activation curve with a large enough effect in the signal ratio in the repeat runs, not every such curve was filed as active; the % refers to the signal ratio)
How it was run: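 After plating, p53RE-bla cells sat 5 h in the incubator; compounds or DMSO vehicle were pinned in; a 16 h incubation at 37 C followed; FRET substrate was added and, 2 h later at RT, fluorescence was measured.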

[11] = molecular target: 5-hydroxytryptamine receptor 2A (Homo sapiens) (UniProt P28223); assay: 5-hydroxytryptamine receptor 2A (HTR2A) small molecule antagonists, cell-based qHTS assay (AID 1963586); note: nearly all actives have a fitted effect of over 45% in size
Chain of 5-hydroxytryptamine receptor 2A (Homo sapiens) (P28223 whole entry, looked up): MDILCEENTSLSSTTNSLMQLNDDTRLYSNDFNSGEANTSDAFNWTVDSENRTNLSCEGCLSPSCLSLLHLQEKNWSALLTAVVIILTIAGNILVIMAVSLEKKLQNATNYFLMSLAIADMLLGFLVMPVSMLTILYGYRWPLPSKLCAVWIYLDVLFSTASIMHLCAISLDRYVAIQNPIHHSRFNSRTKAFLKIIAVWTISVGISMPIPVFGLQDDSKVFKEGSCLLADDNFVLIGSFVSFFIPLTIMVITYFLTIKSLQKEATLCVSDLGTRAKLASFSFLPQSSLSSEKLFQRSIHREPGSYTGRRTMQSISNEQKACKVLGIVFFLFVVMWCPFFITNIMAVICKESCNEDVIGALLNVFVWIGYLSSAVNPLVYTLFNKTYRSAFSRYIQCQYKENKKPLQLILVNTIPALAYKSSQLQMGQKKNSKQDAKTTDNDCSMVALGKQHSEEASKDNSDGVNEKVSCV
How it was run: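 CHO cells stably expressing human HTR2A were plated for 18 h at 37 C, then loaded with calcium dye for 1 h. Compounds were preincubated 5 min at room temperature before DOI (4 nM solution) was added. Kinetic fluorescence was read for 3 min.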

[12] = molecular target: 5-hydroxytryptamine receptor 2A (Homo sapiens) (UniProt P28223); assay: 5-hydroxytryptamine receptor 2A (HTR2A) small molecule agonists, cell-based qHTS assay (AID 1963587); note: nearly all actives have a fitted effect of over 30% in size
How it was run: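 HTR2A-CHO cells, plated 18 h at 37 C/5% CO2, dye-loaded 1 h at 37 C; compounds in DMSO added by pin tool (agonist mode). Intracellular calcium flux read as kinetic fluorescence on FDSS over 2 min at 1 s intervals.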

[13] = molecular target: Muscarinic acetylcholine receptor M1 (Homo sapiens) (UniProt P11229); assay: Cholinergic receptor muscarinic 1 (CHRM1) small molecule agonists, cell-based qHTS assay (AID 1963589); note: nearly all actives have a fitted effect of over 35% in size
Chain of Muscarinic acetylcholine receptor M1 (Homo sapiens) (P11229 whole entry, looked up): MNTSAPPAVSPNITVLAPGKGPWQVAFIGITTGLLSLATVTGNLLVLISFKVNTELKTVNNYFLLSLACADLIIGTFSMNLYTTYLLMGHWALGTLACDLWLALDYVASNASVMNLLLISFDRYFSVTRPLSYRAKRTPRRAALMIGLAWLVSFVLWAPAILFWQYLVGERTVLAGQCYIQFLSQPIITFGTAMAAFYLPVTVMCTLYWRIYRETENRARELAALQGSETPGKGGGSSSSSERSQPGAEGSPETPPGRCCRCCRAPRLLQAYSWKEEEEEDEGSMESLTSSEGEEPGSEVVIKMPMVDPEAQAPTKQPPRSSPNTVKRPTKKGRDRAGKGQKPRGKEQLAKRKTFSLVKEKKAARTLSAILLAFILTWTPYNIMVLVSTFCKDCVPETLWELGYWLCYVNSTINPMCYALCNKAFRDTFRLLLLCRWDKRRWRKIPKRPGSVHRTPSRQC
How it was run: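 Fluorescent calcium dye reports M1 activation in stably transfected CHO cells. Compounds, 15 concentrations, added after 1 h dye loading at 37 C; kinetic reading at 1 sec intervals.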

[14] = cAMP Responsive Elements (CRE) small molecule agonists, cell-based qHTS assay (AID 1963590)
How it was run: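 Compound exposure lasted 3 h at 37 C/5% CO2 in CRE-bla HEK 293T cells grown in assay medium with 10% dialyzed FBS and 25 mM HEPES. Reporter signal came from LiveBLAzer B/G FRET substrate, 2 h, room temperature.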

[15] = cAMP Responsive Elements (CRE) small molecule antagonists, cell-based qHTS assay (AID 1963591; active = well fitted inhibition curve with a large enough effect in the signal ratio in the repeat runs, not every such curve was filed as active; the % refers to the signal ratio)
How it was run: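 Stimulation used NKH477 at a final 0.25 uM for 3 h in compound-treated CRE-bla HEK293T cells, seeded 18 h beforehand. Reporter activity was measured with LiveBLAzer B/G FRET substrate after 2 h at room temperature.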

[16] = molecular target: D(2) dopamine receptor (Homo sapiens) (UniProt P14416); assay: Dopamine D2 receptor (DRD2) small molecule agonists, cell-based qHTS assay (AID 1963594); note: nearly all actives have a fitted effect of over 35% in size
Chain of D(2) dopamine receptor (Homo sapiens) (P14416 whole entry, looked up): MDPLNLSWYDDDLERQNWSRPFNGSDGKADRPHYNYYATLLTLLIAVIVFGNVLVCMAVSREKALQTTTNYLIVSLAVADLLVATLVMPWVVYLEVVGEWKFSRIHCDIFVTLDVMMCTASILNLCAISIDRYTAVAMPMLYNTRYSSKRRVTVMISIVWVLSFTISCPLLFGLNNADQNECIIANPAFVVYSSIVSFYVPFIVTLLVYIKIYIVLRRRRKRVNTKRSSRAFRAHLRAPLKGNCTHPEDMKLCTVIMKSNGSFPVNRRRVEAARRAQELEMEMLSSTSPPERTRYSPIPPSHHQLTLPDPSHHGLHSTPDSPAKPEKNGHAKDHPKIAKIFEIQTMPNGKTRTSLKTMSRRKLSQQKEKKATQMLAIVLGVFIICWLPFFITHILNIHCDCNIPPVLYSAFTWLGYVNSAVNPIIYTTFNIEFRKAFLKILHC
How it was run: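 HEK293 cells stably expressing DRD2 were cultured 24 h at 37 C, then given Ro20-1724 (0.1 mM final) and compounds for 10 min at room temperature. NKH477 (200nM) was then added for 30 min. cAMP was read by HTRF.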

[17] = molecular target: Muscarinic acetylcholine receptor M1 (Homo sapiens) (UniProt P11229); assay: Cholinergic receptor muscarinic 1 (CHRM1) small molecule antagonists, cell-based qHTS assay (AID 1963588); note: nearly all actives have a fitted effect of over 40% in size
How it was run: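 Compounds were tested at 15 concentrations in three independent runs. Dye-loaded CHRM1-CHO cells were exposed 5 min at room temperature before stimulation by acetylcholine added at 50nM. Intracellular calcium was read kinetically on FDSS for 3 min.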

[18] = molecular target: Beta-2 adrenergic receptor (Homo sapiens) (UniProt P07550); assay: Adrenergic beta2 receptor (ADRB2) small molecule antagonists, cell-based qHTS assay (AID 1963592); note: series mostly up to about 92 µM; nearly all actives have a fitted effect of over 50% in size
Chain of Beta-2 adrenergic receptor (Homo sapiens) (P07550 whole entry, looked up): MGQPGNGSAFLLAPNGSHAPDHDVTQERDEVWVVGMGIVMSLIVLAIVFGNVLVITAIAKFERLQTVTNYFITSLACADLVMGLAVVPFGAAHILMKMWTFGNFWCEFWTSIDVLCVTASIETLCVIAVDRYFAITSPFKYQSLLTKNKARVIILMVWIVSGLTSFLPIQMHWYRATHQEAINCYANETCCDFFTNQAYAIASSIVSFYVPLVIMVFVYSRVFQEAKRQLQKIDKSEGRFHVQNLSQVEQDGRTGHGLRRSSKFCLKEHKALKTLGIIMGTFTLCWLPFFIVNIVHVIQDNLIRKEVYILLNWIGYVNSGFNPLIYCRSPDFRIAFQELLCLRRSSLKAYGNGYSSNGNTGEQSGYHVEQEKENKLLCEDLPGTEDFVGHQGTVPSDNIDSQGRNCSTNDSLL
How it was run: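 Assay format: CHO-ADRB2 cells, 18-20hr seeding at 37C/5% CO2, then compound plus 1nM isoproterenol agonist mix for 0.5hr RT. Homogeneous time-resolved fluorescence cAMP detection after 1hr, expressed as 665/615 nm ratio.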

[19] = molecular target: D(2) dopamine receptor (Homo sapiens) (UniProt P14416); assay: Dopamine D2 receptor (DRD2) small molecule antagonists, cell-based qHTS assay (AID 1963595; active = well fitted inhibition curve with a large enough effect in the signal ratio in the repeat runs, with a control signal flat; the % refers to the signal ratio)
How it was run: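 HEK293 cells stably expressing DRD2, preincubated with 0.1 mM Ro20-1724 and compounds 10 min, were stimulated with 200 nM NKH477 plus 12 nM quinpirole for 30 min at room temperature; cAMP measured by HTRF (665/620 nm).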

[20] = molecular target: Beta-2 adrenergic receptor (Homo sapiens) (UniProt P07550); assay: Adrenergic beta2 receptor (ADRB2) small molecule agonists, cell-based qHTS assay (AID 1963593);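 note: CHO cells stably overexpressing human ADRB2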
How it was run: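 CHO cells stably over-expressing ADRB2 were plated overnight at 37C, then dosed with compounds plus a stimulation mix containing 100uM IBMX and 25uM Ro-20-1724 for 0.5hr at room temperature. cAMP was measured by HTRF competition, 1hr.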

Measured: Potency

O=C1Nc2ccc([N+](=O)[O-])cc2C1=O
not listed: [17] | [18] | [19] | [20]
inactive: all other assays above

C[Si](Cl)(c1ccccc1)c1ccccc1
not listed: [12] | [20]
inactive: all other assays above

CCCCCCC1CCC(=O)O1 (centres undefined)
not listed: [14] | [20]
inactive: all other assays above

CCOC(=O)[C@@H](C)Oc1ccc(Oc2nc3ccc(Cl)cc3o2)cc1
not listed: [14] | [17]
inactive: all other assays above

C=C[Si](OCC)(OCC)OCC
not listed: [13] | [17] | [20]
inactive: all other assays above

CCOC(=O)C(C)Oc1ccc(Oc2nc3ccc(Cl)cc3o2)cc1 (centres undefined)
not listed: [14] | [17] | [19]
inactive: all other assays above
